Test system: VDR:RXRa (NR concentration 270 nM, RXRa partner concentration 90 nM)
Experiment: PBM binding z-score (relative to random genomic background probes); higher = stronger binding; sequences stand for … in GC…GCGATTGACAGCGTAGAATGAAGG
Procedure: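 Protein-binding microarray (Agilent 4x180K custom design, double-stranded 60-nt probes: 5' GC cap, 34-nt variable region, 24-nt constant primer region; full probe sequence given). Purified or IVT nuclear receptor:RXRα heterodimers (3:1 NR:RXRα, mostly 270:90 nM) or homodimers were incubated for 1 h in PBS with 2% milk and no ligand, then detected with Alexa488 antibodies. Fluorescence from o1-orientation probes (~5 replicates averaged) was converted to z-scores against 500 random hg19 background probes. Variable regions are seed direct-repeat (DR0–DR5) sites, all their single-nucleotide variants and half-site ablations.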

Sequence | PBM binding z-score
AGAATGAGGTTAGCAAAGATCAGGGAAACGCTTG | 0.322
AGAATGAGGTTATACGTAGGTCAGGGAAGAAAGT | 3.34
TTACCGAGGTGAAAGGTCGTTGATGCACGCCTTG | 3.72
ATATGTAGGTTAGGGTGATTCAGAAAGTAGGGAA | 1.09
CCGAGTAGGTTACGAAGGGGCATTCAGTGCGAAT | 3.08
CGAACTAGGTCACCAGGACAGTGATGAGGTTGGA | 2.17
CCTAGTTGGTCAAGGTCTCACACGCTATAGGTAC | 0.578
CGAACTATGTCAAGGACAGTGAATCTCCGCACGC | -0.248
ATCGAAAGGTCGCAGGTGAGTATACCCACCCGAA | 3.2
GCTAGTTGGTCAGTAAATGGTCACACACCGGTCG | -0.166
CCTACTGGGCCATCAGGTGATTGATATCAACGTT | -0.317
TAGCCTAGGTCATGCGGGTCAGTATAGTGTCGGC | 5.81
ATCTGTAGGTTATCGGGTCATTCAGTTTGCGCAT | 5.17
ATATGGAGGTTAAGGGTCATTCAGGTTGGTTCGC | 6.32
GATACAGGGTCAGCTAGAGGGCAGAGTATGGAAA | 4.22
CCTACTGGGCCAAGCTCATTGATCAGTCAAAGCA | -0.667
CGTCCAAGGTCAGAGAGGTCAGTGTATGCCGAGT | 7.31
TCTCGGAGGACACGAAGGTCAAAGCTTTCCAGAG | 3.87
ATAGGTAGGTTAGGGTCATTCAGAAAGTAGGGAA | 5.05
GATACAAGGTCAGCTAGAGGCCAGAGTATGGAAA | 3.19

Sequence | PBM binding z-score
TAGCCTAGGTCAGATCGGGGCAGTATACGCTATA | 1.56
CGAACTATGTCAAAGGACAGTGAAAGGCGACGTA | -0.0394
TAGCCTAGGTCATGCGGGCCAGCATAGTGTCGGC | 2.7
TCGAGTAGATTACGGGGGCATTCAGGGATGAAGA | 2.83
CTCTGTAGGTTAAGGGGGTCATTCAGTTTGAAAG | 7.66
CTATGTAGGTGAAGGGGGTCATTCAGTTTGAAAG | 7.13
ATATGTAGGTTAGGGTCATTCTGAAAGTAGGGAA | 4.44
CCTACTGGGCCATGAAAGGTCATTGATTCAGTGA | 3.82
CGAACTAGGTCAACGGACAGTGAAAGGCGACGTA | 1.12
CTATGTAGGTTAAGGGGCTCATTCAGTTTGAAAG | 0.993
ACTCGGAGGATAAAGGTCAGAGCTACGCCAGTGA | 2.36
CGAACTAGGTCACCAGGACAGTGTAGAGGTTGGA | 2.17
AGTCAAATTTCACTAGGTAACGTAAGATTCAGCT | 0.337
CACACTAGGTCAAGAGGTCAAAGTCCGCTTCCCG | 6.08
ATCGAAAGGTCGAAGGTCAGTATACCCACCCGAA | 4.35
CCAAGTAGGTTACGAGGGGGCATTCAGTGCGAAT | 5.54
CAAACTAGGTCACCAGGACAGTGAAGAGGTTGGA | 2.3
CGTCCAAGGTCAAAGGTCAGGGAAGAGATGACGG | 6.71
CGTCAAAGTTCAACTAATGTAACGTAAAGCACGC | 4.2
ATCGAAACGTCGACGAGGTGAGTATACACCGTTT | -0.119
